Experimental data reported in PubChem BioAssay AID602393 (Broad Institute, 2012).
The campaign covered roughly 350,000 compounds. About 7,000 (2%) were called active. Rule as the data show it: active = activation above about 40%; inconclusive = no clear call, values can overlap the other calls; inactive = below that. This excerpt belongs to a sample that is enriched for actives.

Assay: Bmi1 luciferase reporter increase in mESCs, primary screen, esBAF inhibitor project, mouse ES cells, Bmi1 luciferase knock-in, single point (AID 602393);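 also: 0% = median of the plate's neutral control wells and 100% = double that signal; a rise in the Bmi1 reporter signal indicates esBAF inhibition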
Settings: 24 h, at 12.5 µM, active compounds read high, 100% = twice the neutral-well signal

Row | Compound | reporter increase
1 | CCC(=O)N[C@H]1CC[C@@H](CC(=O)NCc2cc(F)cc(F)c2)O[C@@H]1CO | 0.353% (inactive)
2 | CN1C(=O)c2cc(NC(=O)c3ccccc3)ccc2OC[C@@H]2O[C@H](CC(=O)NCC3CC3)CC[C@@H]21 | 6.3% (inactive)
3 | C/C=C/c1cnc2c(c1)C(=O)N([C@H](C)CO)C[C@H](C)[C@@H](CN(C)C(=O)c1cccc(F)c1)O2 | 1.29% (inactive)
4 | O=C(Nc1ccc(N2CCOCC2)cc1)c1ccc2c(c1)OCO2 | 39.9% (inactive)
5 | CCCN(C)C[C@@H]1Oc2cc(-c3ccc(C)cc3)ccc2S(=O)(=O)N([C@@H](C)CO)C[C@H]1C | -1.82% (inactive)
6 | CCC(C(=O)OC)n1cnc2c(oc3ccccc32)c1=O (stereo not given) | 2.51% (inactive)
7 | COC(=O)COc1cccc2c(=O)n(CC(=O)NCCc3ccc(OC)c(OC)c3)ccc12 | 8.15% (inactive)
8 | CCC(=O)NC(=Nc1nc2ccccc2s1)NC(=O)CC | 65.4% (active)
9 | COc1ccc2nc(SCC(=O)Nc3c(C)cc(C)cc3C)[nH]c2c1 | -3.13% (inactive)
10 | COc1ccc(-c2ccc([C@@H]3[C@@H](C#N)N(C(=O)C4CCCCC4)[C@H]3CO)cc2)cc1 | 9.6% (inactive)
11 | C/C(=N\Nc1nncc2ccccc12)c1ccc(Cl)c([N+](=O)[O-])c1 | 50.9% (active)
12 | S=C(Nc1ccccc1)Nc1ccc2ccccc2c1 | 78.2% (active)
13 | O=C(C[C@H]1CC[C@@H]2[C@H](COC[C@@H](O)CN2Cc2cc(F)cc(F)c2)O1)NC1CCC1 | 2.1% (inactive)
14 | O=C(Cc1c(F)cccc1Cl)N1CCN(C(=O)c2ccco2)CC1 | 3.68% (inactive)
15 | COC(=O)c1c(-c2ccc(C)cc2)csc1N | 0.96% (inactive)
16 | CCCNC(=O)N1C[C@H]2[C@@H](c3ccccc31)[C@@H](CO)N2C(=O)NCCC | -2.97% (inactive)
17 | CCC(=O)N(C)C[C@@H]1Oc2cc(C#CC(C)(C)O)ccc2S(=O)(=O)N([C@@H](C)CO)C[C@@H]1C | 1.13% (inactive)
18 | O=C1C=C(c2ccc(Cl)cc2)C(=O)N1Nc1ccccc1 | -0.361% (inactive)
19 | COc1ccc(C(=O)NC(C)CCc2ccccc2)c(OC)c1 (stereo not given) | -1.75% (inactive)
20 | COc1ccc(/C=C2/C(=O)N(c3ccccc3)N=C2C)c(OC)c1 | -1.3% (inactive)
21 | Nc1ncc(-c2cc3ccccc3oc2=O)s1 | 47.3% (active)
22 | COc1cccc(C(=O)NCCSc2ccc(Br)cc2)c1 | -4.36% (inactive)
23 | COc1ccc(CNC(=O)C[C@H]2CC[C@@H]3[C@H](COc4ccc(NC(=O)C5CC5)cc4C(=O)N3C)O2)cc1 | -1.53% (inactive)
24 | OC(c1ccccc1)c1nc(-c2cnc3ccccc3c2)cs1 (stereo not given) | 50.7% (active)
25 | CCCNC(=O)C[C@H]1C[C@@H]2c3cc(NC(=O)C4CCOCC4)ccc3O[C@@H]2[C@H](CO)O1 | -3.13% (inactive)

Row | Compound | reporter increase
26 | C[C@@H]1CN([C@@H](C)CO)C(=O)Cc2cc(NC(=O)C3CCCCC3)ccc2O[C@H]1CN(C)C(=O)Nc1ccccc1 | 0.449% (inactive)
27 | CCCn1c(=N)n(CC(=O)c2ccc(Cl)c(Cl)c2)c2ccccc21 | 3.54% (inactive)
28 | CCCn1c(C)cc(/C=C(\C#N)C(=O)OCC(=O)N(C)c2c(N)n(Cc3ccccc3)c(=O)[nH]c2=O)c1C | 9.72% (inactive)
29 | O=C(C[C@H]1CC[C@@H](NC(=O)Nc2ccc(C(F)(F)F)cc2)[C@H](CO)O1)NCc1cc(F)cc(F)c1 | 2.19% (inactive)
30 | N#CCC(=O)NC(=O)NCC1CC1 | 6.44% (inactive)
31 | COc1cc2ccccc2cc1C(=O)Nc1ccncc1 | 60% (active)
32 | Cc1ccc(S(=O)(=O)Nc2ccc3c(c2)C(=O)N([C@@H](C)CO)C[C@@H](C)[C@H](CN(C)Cc2ccncc2)O3)cc1 | 2.63% (inactive)
33 | COc1ccc(/C=N/Nc2nc(-c3ccc(C)cc3)c(C#N)c(=O)[nH]2)cc1 | -5.86% (inactive)
34 | COc1ccc(-c2cnc3c(c2)C(=O)N([C@@H](C)CO)C[C@@H](C)[C@H](CN(C)C(=O)C2CCCCC2)O3)cc1 | 2.07% (inactive)
35 | CC(=O)Nc1ccc(NC(=O)CN2CCCC(C)C2)c(Cl)c1 (stereo not given) | 49.7% (active)
36 | CC1CC(C)CN(CCCNC(=O)c2csc3c2CCCCC3)C1 (stereo not given) | -0.645% (inactive)
37 | C[C@@H]1CN([C@@H](C)CO)C(=O)Cc2cc(NC(=O)CCN3CCOCC3)ccc2O[C@@H]1CN(C)C(=O)Nc1cccc2ccccc12 | -0.153% (inactive)
38 | Cc1ccc(S(=O)(=O)N2CCN(C(=O)COC(=O)c3c(C)noc3C)CC2)c(C)c1 | 0.794% (inactive)
39 | CC(Cc1cccs1)NC(=O)NC1CCCCC1 (stereo not given) | 17.1% (inactive)
40 | CCc1c(C)nc2cc(-c3cccs3)[nH]n2c1=O | 48.4% (active)
41 | O=S(=O)(N[C@H]1CC[C@@H](CCNS(=O)(=O)c2ccccc2Cl)O[C@@H]1CO)c1ccccc1 | 2.98% (inactive)
42 | O=S(=O)(NCCOc1cccc2cccnc12)c1ccc(F)cc1 | 11.1% (inactive)
43 | O=C(OCC(=O)N1CCCCCC1)c1cccc(Cl)c1Cl | 46.9% (active)
44 | O=C(CCNC(=O)c1ccccc1)Nc1nc2ccccc2s1 | 59.5% (active)
45 | CN(C(=O)CSc1nnnn1-c1ccccc1)C1CCCCC1 | 22.5% (inactive)
46 | O=C(COC(=O)c1ccc(F)cc1)NCCCc1ccccc1 | -1.61% (inactive)
47 | O=C(C[C@H]1CC[C@H](NC(=O)c2ccc3c(c2)OCO3)[C@H](CO)O1)NCc1ccc(Oc2ccccc2)cc1 | -8.21% (inactive)
48 | CCc1c(C)sc(NC(=O)c2ccc(Br)o2)c1C(=O)OC | 0.318% (inactive)
49 | COc1cccc(NC(=O)Nc2ccc(F)cc2)c1 | 47.9% (active)
50 | CC(=O)N1CCN(CC(=O)Nc2ccc(C)c(F)c2)CC1 | -6.19% (inactive)
